These results are taken from PubChem BioAssay (Tox21).

Test [1] is described as follows: qHTS assay to identify small molecule antagonists of the estrogen related receptor (ERR) signaling pathway from Tox21 library - cell viability counter screen (AID 1224834). Further: nearly all actives have a fitted effect of over 30% in size. Further: potency means the concentration at half of the fitted maximal effect. In short, it runs like this:
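CellTiter-Fluor fluorescence measured; ERR cells; 17.5 h compound incubation at 37 C; 30 min reagent step.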

The nature of test [2]: qHTS assay to identify small molecule agonists of the constitutive androstane receptor (CAR) signaling pathway - cell viability counter screen (AID 1224836). Further: nearly all actives have a fitted effect of over 45% in size. In short, it runs like this: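 HepG2 cells stably carrying hCAR and a CYP2B6-2.2kb reporter; 15-concentration compounds plus PK11195 (final 0.75 uM), 23 hr at 37 C/5% CO2. Viability read by CellTiter-Fluor fluorescence.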
A general note: Quantitative high-throughput screening tests each substance at several concentrations.

Test [3] in a line: qHTS assay to identify small molecule antagonists of the constitutive androstane receptor (CAR) signaling pathway - cell viability counter screen (AID 1224837). Further: nearly all actives have a fitted effect of over 45% in size. In short, it runs like this:
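Using CellTiter-Fluor, viability is scored in HepG2 cells stably carrying hCAR and a 2.2kb CYP2B6 reporter after 23 hr compound exposure across 15 concentrations, with CITCO present at 50 nM.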

The target of test [4] is Nuclear receptor subfamily 1 group I member 3 (Homo sapiens) (UniProt Q14994). The test can be described thus: qHTS assay to identify small molecule antagonists of the constitutive androstane receptor (CAR) signaling pathway (AID 1224838).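 Further: HepG2 cells stably expressing hCAR with CYP2B6 luciferase reporter stimulated by CITCO; nearly all actives have a fitted effect of over 40% in size.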 In short, it runs like this: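 Reporter luminescence was quantified after 24 h exposure of hCAR/CYP2B6-2.2kb double-stable HepG2 cells to compounds at 15 concentrations in the presence of 50 nM CITCO final.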

The target is the same in test [5]. The experiment in a line: qHTS assay to identify small molecule agonists of the constitutive androstane receptor (CAR) signaling pathway (AID 1224839). Further: nearly all actives have a fitted effect of over 15% in size. In short, it runs like this: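 HepG2 cells stably co-transfected with hCAR and a CYP2B6-2.2kb luciferase reporter; compounds at 15 concentrations with 0.75 uM PK11195 present. After 24 hr at 37 C, luciferase read by ONE-Glo luminescence.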

Test [6] deals with Thyrotropin receptor (Homo sapiens) (UniProt P16473). The experiment in a line: qHTS assay to identify small molecule agonists of the thyroid stimulating hormone receptor (TSHR) signaling pathway (AID 1224843; calls by dose curve; further: nearly all actives have a fitted effect of over 45% in size). Put shortly:
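HEK293 cells stably bearing the thyrotropin receptor were plated at 800 cells/well and challenged with compound (30 min, RT). Accumulated cAMP was quantified via cAMP-d2 competing for cryptate-tagged antibody.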

A short description of test [7]: qHTS assay to identify small molecule agonists of the hypoxia (HIF-1) signaling pathway - cell viability counter screen (AID 1224844; calls by dose curve; further: nearly all actives have a fitted effect of over 50% in size; further: potency means the concentration at half of the fitted maximal effect). Put shortly: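 Multiplexed with the HRE beta-lactamase assay, this viability read used CellTiter-Glo luminescence (30 min, RT) on HRE-bla ME-180 cells treated 17 hrs with compounds in 0.5% dialyzed FBS medium.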
A short description of test [8]: qHTS assay to identify small molecule agonists of H2AX (AID 1224845; active means well fitted activation curve with a large enough effect in the signal ratio in the repeat runs, not every such curve was filed as active; the % refers to the signal ratio). In short, it runs like this:
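Phospho-H2AX Ser139 measured by HTRF (ex 320 nm; em 665 and 620 nm) after 24 hr antibody incubation. Compounds, 15 concentrations, 0.76% DMSO, were applied to CHO-K1 cells for 3hr at 37C before lysis.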

Test [9] can be described thus: qHTS assay to identify small molecule agonists of H2AX - cell viability counter screen (AID 1224847; calls by dose curve;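 further: wild-type CHO-K1 cells; top concentration of the series differs between compounds; nearly all actives have a fitted effect of over 30% in size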). In short, it runs like this:
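CHO-K1 cells plated overnight at 37C, then exposed 3 h at 37C to compounds at 15 concentrations (0.76% DMSO final). Viability by CellTiter-Glo luminescence after 30 min at room temperature.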

Test [10] can be described thus: qHTS RealTime-Glo MT Cell Viability Assay in HepG2 cells - 24 hour (AID 1224867). Further: nearly all actives have a fitted effect of over 50% in size. Put shortly: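 HepG2 cells (600/well) were dispensed with RealTime-Glo reagents, incubated 5 h at 37 °C, then treated with compounds in DMSO for up to 40 h. Nonlytic NanoLuc luminescence reflecting viable cells was read at each stated time point.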
The nature of test [11]: qHTS RealTime-Glo MT Cell Viability Assay in HEK293 cells - 32 hour (AID 1224868). Further: top concentration of the series differs between compounds; nearly all actives have a fitted effect of over 50% in size. Put shortly:
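HEK293 cells seeded with NanoLuc/prosubstrate reagent, rested 5 h at 37 C, then dosed and kept at 37 C up to 40 h. Nonlytic real-time luminescence from viable cells read at 0, 8, 16, 24, 32 and 40 h.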

Test [12] is described as follows: A CellTox Green Cytotoxicity Assay to monitor cytotoxicity in HEK293 cells - 0 hour (AID 1224869). Further: nearly all actives have a fitted effect of over 50% in size. Put shortly:
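Seeding of HEK293 cells together with cytotoxicity dye preceded a 5 h incubation at 37 C/5% CO2. Test compounds in DMSO were then added and fluorescence monitored across 40 h.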

Test [13] can be described thus: qHTS RealTime-Glo MT Cell Viability Assay in HepG2 cells - 40 hour (AID 1224870). Further: nearly all actives have a fitted effect of over 50% in size. In short, it runs like this:
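Real-time viability: cells seeded at 600 per well together with NanoLuc and cell-permeant prosubstrate, compounds added after 5 h incubation. Luminescence tracked at 0, 8, 16, 24, 32 and 40 h of exposure.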

A short description of test [14]: qHTS assay to identify small molecule antagonists of the estrogen related receptor signaling pathway with the pleiotropic PPARgamma coactivator (PGC) from Tox21 10K library - cell viability counter screen (AID 1224840; active means well fitted cell-killing curve with a large enough effect in the repeat runs, not every such curve was filed as active; further: nearly all actives have a fitted effect of over 40% in size; further: potency means the concentration at half of the fitted maximal effect). In short, it runs like this:
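Here the PGC/ERR cells serve as a cytotoxicity control: they are exposed to compounds for 17.5 hours at 37 C, and live-cell signal is quantified using CellTiter-Fluor fluorescence.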

Test [15] is described as follows: qHTS assay to identify small molecule antagonists of the estrogen related receptor signaling pathway with the pleiotropic PPARgamma coactivator (PGC) from Tox21 10K library (AID 1224841; call rule not given here). Put shortly:
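Each well held 2,000 PGC/ERR cells, pre-incubated six hours (37 C, 5% CO2). Test substances in DMSO were added by pin tool and left for 18 h at 37 C before luciferase detection by One-Glo.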

Test [16] can be described thus: qHTS assay to identify small molecule agonists of the estrogen related receptor signaling pathway with the pleiotropic PPARgamma coactivator (PGC) from Tox21 10K library (AID 1224842). Further: nearly all actives have a fitted effect of over 15% in size. In short, it runs like this: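 Luminescence from One-Glo (30 min, room temperature) measured after PGC/ERR cells had 18 h at 37 C with pinned compound (23 nL in DMSO). Cells had been seeded at 2,000 per well and pre-incubated 6 h.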

Test [17] is described as follows: qHTS assay to identify small molecule agonists of the hypoxia (HIF-1) signaling pathway (AID 1224846; active means well fitted activation curve with a large enough effect in the signal ratio in the repeat runs, not every such curve was filed as active; the % refers to the signal ratio). Put shortly:
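Hypoxia-pathway activation was scored as increased beta-lactamase from an HRE-controlled reporter in ME-180 cells; plated at 2,000 cells per well with 0.5% dialyzed FBS, they were exposed 17 hrs to compounds and then given CCF4-AM.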

A short description of test [18]: qHTS assay to identify small molecule antagonists of the estrogen related receptor (ERR) signaling pathway from Tox21 library (AID 1224848). Further: nearly all actives have a fitted effect of over 50% in size. Further: potency means the concentration at half of the fitted maximal effect. Put shortly:
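Reading was by luminescence 30 min after ONE-Glo addition. Before that, ERR cells at 2,000 per well had rested 6 h at 37 C/5% CO2 and then received pin-tooled compounds in DMSO for 18 h at 37 C.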

Test [19] can be described thus: qHTS assay to identify small molecule agonists of the estrogen related receptor (ERR) signaling pathway from Tox21 library (AID 1224849; calls by dose curve; further: nearly all actives have a fitted effect of over 15% in size). Particulars: ERR reporter cell line, ONE-Glo luciferase, 18 h; at 92.4 µM (top of the series). In short, it runs like this:
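Six hours post-seeding at 37 C/5% CO2, ERR cells receive DMSO-solubilised compounds; after 18 h at 37 C, ONE-Glo reagent is applied and luminescence recorded.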

The target in test [20] is Luciferin 4-monooxygenase (Photinus pyralis) (UniProt P08659). The experiment in a line: qHTS assay to identify small molecule inhibitors of firefly luciferase (AID 1224835). Further: nearly all actives have a fitted effect of over 25% in size. Further: potency means the concentration at half of the fitted maximal effect. Put shortly: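 Inhibition of purified Photinus luciferase is measured by luminescence. Substrate levels (D-luciferin, ATP) sit at their KM values. Each compound is tested in a concentration series.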

Values joined by “and” are separate entries in the source; they are usually repeats but may differ in a detail not shown here. Identical values can stand only once. Inconclusive results are not listed. More than one record can exist for a structure, and the calls need not agree. Active and inactive are the calls of the source. Unless noted, the call rests on the fitted dose curve; in most records, active means well fitted curve in the direction sought with a large enough effect in the repeat runs; inconclusive means weak or mixed curves; inactive means no such curve, though single readings can be large; an effect the other way counts as inactive or inconclusive.
On the % scale 0 is the no-effect control and ±100 the full control effect.

Chain of Nuclear receptor subfamily 1 group I member 3 (Homo sapiens) (Q14994 whole entry, looked up): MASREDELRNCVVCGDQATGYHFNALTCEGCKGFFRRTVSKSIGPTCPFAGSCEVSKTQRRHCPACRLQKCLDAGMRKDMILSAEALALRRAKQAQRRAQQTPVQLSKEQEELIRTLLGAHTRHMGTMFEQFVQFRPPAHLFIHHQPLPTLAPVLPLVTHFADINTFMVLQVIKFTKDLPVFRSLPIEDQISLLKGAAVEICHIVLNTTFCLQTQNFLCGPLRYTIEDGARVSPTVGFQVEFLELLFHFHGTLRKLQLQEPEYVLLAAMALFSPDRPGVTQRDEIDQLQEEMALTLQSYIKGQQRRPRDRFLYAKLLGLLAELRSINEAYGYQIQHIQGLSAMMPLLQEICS
Chain of Luciferin 4-monooxygenase (Photinus pyralis) (P08659 whole entry, looked up): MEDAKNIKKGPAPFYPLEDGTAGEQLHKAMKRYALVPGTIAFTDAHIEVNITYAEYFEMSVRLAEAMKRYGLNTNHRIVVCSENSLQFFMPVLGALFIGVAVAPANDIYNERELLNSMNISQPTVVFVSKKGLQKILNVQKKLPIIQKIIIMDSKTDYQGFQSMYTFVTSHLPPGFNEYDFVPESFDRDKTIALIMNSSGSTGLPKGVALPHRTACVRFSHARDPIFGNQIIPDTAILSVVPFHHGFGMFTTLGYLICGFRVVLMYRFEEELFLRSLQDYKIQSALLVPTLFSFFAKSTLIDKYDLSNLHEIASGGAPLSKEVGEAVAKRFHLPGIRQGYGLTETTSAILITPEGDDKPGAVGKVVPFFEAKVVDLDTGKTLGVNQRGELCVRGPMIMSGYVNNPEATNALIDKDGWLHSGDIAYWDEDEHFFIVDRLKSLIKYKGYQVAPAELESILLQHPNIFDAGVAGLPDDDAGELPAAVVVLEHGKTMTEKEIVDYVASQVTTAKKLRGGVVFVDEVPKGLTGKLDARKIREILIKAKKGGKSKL
Chain of Thyrotropin receptor (Homo sapiens) (P16473 whole entry, looked up): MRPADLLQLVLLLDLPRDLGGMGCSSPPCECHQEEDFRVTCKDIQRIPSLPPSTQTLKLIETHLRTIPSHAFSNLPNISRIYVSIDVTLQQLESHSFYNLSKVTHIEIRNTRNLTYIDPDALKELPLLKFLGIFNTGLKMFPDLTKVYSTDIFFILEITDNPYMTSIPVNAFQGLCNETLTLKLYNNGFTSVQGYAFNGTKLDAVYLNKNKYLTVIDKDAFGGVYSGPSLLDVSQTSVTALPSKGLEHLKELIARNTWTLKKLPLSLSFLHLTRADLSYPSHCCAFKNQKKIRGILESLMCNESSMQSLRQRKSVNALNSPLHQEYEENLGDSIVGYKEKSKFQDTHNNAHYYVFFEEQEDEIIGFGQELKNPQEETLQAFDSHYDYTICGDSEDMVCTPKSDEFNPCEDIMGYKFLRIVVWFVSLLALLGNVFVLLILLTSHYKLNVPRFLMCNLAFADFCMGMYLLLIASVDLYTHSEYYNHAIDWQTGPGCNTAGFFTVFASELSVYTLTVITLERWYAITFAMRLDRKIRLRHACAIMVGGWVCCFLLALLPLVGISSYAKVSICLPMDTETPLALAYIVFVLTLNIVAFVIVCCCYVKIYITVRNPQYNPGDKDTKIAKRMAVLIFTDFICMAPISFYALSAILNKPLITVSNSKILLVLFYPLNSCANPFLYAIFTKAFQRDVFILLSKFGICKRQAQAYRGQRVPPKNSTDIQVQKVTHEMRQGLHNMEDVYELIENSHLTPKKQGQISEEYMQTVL

Consider `Clc1cccc(Cl)c1NC1=NCCN1`, for which the Potency result in [1], in [2], in test [3], in test [4], in test [5] and in [6] was “inactive” throughout. Besides, the Potency entry in test [7], in [8], in test [9], in test [10], in [11] and in test [12] was “inactive” in each case. Moreover, the Potency result in test [13] was “inactive”.

For `O=C(c1ccccc1)c1ccc(O)c(O)c1O`, in test [1], the Potency is 49 µM (active). The Potency entry in test [2], in test [3], in test [14], in test [15], in [16] and in [6] was “inactive” each time. The Potency result in [9], in test [18], in [10], in test [11], in test [12] and in test [13] was “inactive” each time. Moreover, the call in test [17] was inactive. Also, the activity change, positive = activation in [19] is -7.85% (inactive) and -0.637% (inactive).

On to `CC1=CC(=O)CC(C)(C)C1`, for which the Potency in [1] was 22.3 µM (active) and inactive; in [20], 36.6 µM (active) and inactive; in test [14], 28.1 µM (active) and inactive; in test [7], 4.49 µM (active) and inactive; in test [18], 14.1 µM (active) and inactive. Also, the Potency result in test [15], in test [16], in test [6], in [8], in [9] and in [10] was “inactive” in each case. In addition, the Potency entry in test [11], in test [12] and in test [13] was “inactive” in each case. In test [17], the outcome was inactive. In addition, the activity change, positive = activation in test [19] is -82.9% (inactive) and 7.49% (inactive).

On to `COc1ccc([C@@H]2CC(=O)c3c(O)cc(O[C@@H]4O[C@H](CO[C@@H]5O[C@@H](C)[C@H](O)[C@@H](O)[C@H]5O)[C@@H](O)[C@H](O)[C@H]4O)cc3O2)cc1OC`, for which the Potency entry in test [1], in test [2], in test [3], in test [4], in test [5] and in test [14] was “inactive” throughout. The Potency entry in test [6], in test [7], in test [8], in test [9], in test [10] and in test [11] was “inactive” in each case. Further, the Potency entry in test [12] and in test [13] was “inactive” in each case. In addition, in test [17], the result was inactive.

On to `CC1(C)C(=O)N(Cl)C(=O)N1Cl`, for which the Potency entry in [1], in test [20], in [2], in [3], in [6] and in test [7] was “inactive” each time. For the same compound, the Potency entry in test [8], in test [9], in test [10], in test [11], in test [12] and in test [13] was “inactive” in each case. Further, the compound was classed as inactive in [17].

In the case of `CO[Si](CCCNCCN)(OC)OC`, the Potency result in test [1], in test [20], in test [2], in test [3], in [14] and in test [6] was “inactive” in each case. The Potency entry in [7], in [8], in test [9], in test [10], in test [11] and in test [12] was “inactive” each time. Moreover, in test [13], the Potency result is “inactive”. The result in test [17] was inactive.

For `O=C(O)C1=NN(c2ccc(S(=O)(=O)O)cc2)C(=O)C1`, the Potency result in test [1], in test [20], in [2], in [3], in [14] and in [6] was “inactive” in each case. Moreover, the Potency result in [7], in test [9], in test [10], in [11], in test [12] and in test [13] was “inactive” each time. In addition, the compound was called inactive in [17].
